Compounds with a hit are over-represented: about 19% of the library has one in this group of screens.
TDP1 cell CPT = qHTS for Inhibitors of human tyrosyl-DNA phosphodiesterase 1 (TDP1): qHTS in cells in presence of CPT | chicken DT40 Tdp1-/-;hTDP1 cells + 20 nM CPT, ATP luminescence, 48 h | Potency, µM (highest dose often 46.2 µM), for inactives: top-dose activity change, negative = growth inhibition, hits mostly inhibitors | AID 686979, 2013 | 420,000 tested, 12% active; also: nearly all actives have a fitted effect of over 55% in size
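Chicken DT40 Tdp1-/- cells complemented with human TDP1, 400 cells/well, exposed to compounds plus 20 nM camptothecin for at least 48 h at 37 C; viability read as ATP content by CellTiter-Glo luminescence.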
DT40 TDP1 no CPT = qHTS for Inhibitors of human tyrosyl-DNA phosphodiesterase 1 (TDP1): qHTS in cells in absence of CPT | DT40 Tdp1-/- hTDP1 cells, no CPT, ATP luminescence, 48 h | Potency, µM (highest dose often 46.2 µM), without a hit: at the highest dose activity change, negative = growth inhibition, actives largely listed as inhibitors | 420,000 tested, 15% active | AID 686978, 2013; also: nearly all actives have a fitted effect of over 55% in size
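A cellular qHTS used chicken DT40 cells lacking endogenous Tdp1 but carrying stably transfected human TDP1. Compounds were applied without camptothecin, and cell growth kinetics were judged by ATP-dependent luminescence after ≥48 hr.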
KB-3-1 cytotox = qHTS assay for MDR1-selective chemotherapeutics: Primary screen using the parental adenocarcinoma cell KB-3-1 | KB-3-1 viability, CellTiter-Glo ATP luminescence, 72 h | Potency, µM (highest dose often 46.1 µM), hits mostly cytotoxic | 400,000 tested, 1.4% active; also: nearly all actives have a fitted effect of over 60% in size
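Luminescent ATP read-out (CellTiter-Glo) measures survival of drug-naive KB-3-1 cells after 72 h compound exposure at 37 °C. Titration series was screened from lowest to highest concentration, with DMSO vehicle plates as background controls.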
HT1080NT lethal = qHTS for induction of synthetic lethality in tumor cells producing 2HG: qHTS for the HT-1080-NT fibrosarcoma cell line. HT-1080-NT fibrosarcoma viability, CellTiter-Glo ATP luminescence, 48 h. Potency, µM (top dose mostly 46.1 µM), for inactives: at the highest dose activity, negative = less viability, hits mostly cytotoxic. 360,000 tested, 1.6% active;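 also: NT is the 2HG producing partner of a matched IDH1 knockdown line; 0% = DMSO-treated cells and -100% = media-only wells without cells; nearly all actives have a fitted effect of over 55% in size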
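Toxicity toward the 2HG-producing NT line was scored as %Activity, normalised to DMSO and no-cell wells, from CellTiter-Glo luminescence after 48 hours' treatment.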
HT1080 IDH1KD tx = qHTS for induction of synthetic lethality in tumor cells producing 2HG: qHTS for the HT-1080-IDH1KD cell line. HT-1080 IDH1 knockdown viability, ATP luminescence, 48 h. Potency, µM (titrated, usually from 46.1 µM), for the others: top-dose activity, negative = toxicity, usual class: cytotoxic. 360,000 tested, 2% active. AID 686971, 2013;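 also: 0% = DMSO wells and -100% = cell-free medium wells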
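Using the IDH1-knockdown HT-1080 line run in the same batch and compound series as the NT line, viability after 48 h at 37 °C was determined by CellTiter-Glo luminescence and expressed as % activity.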
KB-V1 MDR tox = qHTS assay for MDR1-selective chemotherapeutics: Primary screen using the drug-selected MDR subline cells KB-V1. 400,000 tested, 3.4% active. AID 1347076, 2019. Potency, µM (top dose mostly 46.1 µM), actives largely listed as cytotoxic. KB-V1 MDR cells viability, CellTiter-Glo, 72 h; also: nearly all actives have a fitted effect of over 60% in size
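Cytotoxicity via CellTiter-Glo luminescence after 72 h compound exposure at 37 degrees C. Cells: drug-selected KB-V1 line, DMEM phenol-red free plus 10% FBS. Compounds tested at multiple concentrations; normalized data fitted to concentration-effect curves.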
Starred values were filed as active, the others as inactive; i = inactive; ? = inconclusive; / = no result shown; ! = not active in a repeat; [ ] = remark or other dose. Calls follow the shape of the dose curve; as a rule, active = well fitted curve in the direction sought with a large enough effect; inconclusive = small, poorly fitted or top-dose-only effect, or another doubt; inactive = no such curve, though single readings can be large; an effect the other way counts as inactive or inconclusive. Unless noted, % is scaled to controls: 0 for no effect and ±100 for the full control effect; potency is read from the fitted curve at half-maximal effect.

SMILES | TDP1 cell CPT | DT40 TDP1 no CPT | KB-3-1 cytotox | HT1080NT lethal | HT1080 IDH1KD tx | KB-V1 MDR tox
c1ccc2c(Nc3nnc(-c4ccncc4)s3)cccc2c1 | ? | -29% | i | 4% | -7% | 15µM*
COc1ccc(NC(=O)CO/N=C/C(=O)Nc2ccccc2C)c([N+](=O)[O-])c1 | -2% | -27% | i | 4% | 4% | i
Cc1ccn2c(=O)nc(SCC(=O)N3N=C(c4cccs4)CC3c3ccc(F)cc3)nc2c1 (configuration not stated) | ? | 18µM* | i | -7% | -19% | i
COc1cccc(CNC(=O)c2cc(S(=O)(=O)N3CCCCC3)cn2C)c1 | -19% | ? | i | / | / | i
CCOC(=O)c1c(NC(=O)CSc2nc3ccccc3s2)sc(C)c1C | 16µM* | ? | i | -2% | -2% | 13µM*
COc1ccc(N(C)C(=O)c2cc3c(s2)-c2ccccc2OC3)c(OC)c1 | 15µM* | 9.2µM* | i | -13% | -26% | i
COc1ccc(OC)c(NC(=O)C2CCCN2C(=O)C2CCC(C)CC2)c1 (configuration not stated) | ? | 13µM* | i | 1% | 3% | i
COc1ccc(/C=N/NS(=O)(=O)c2ccccc2)cc1OS(=O)(=O)c1ccc(C)cc1 | ? | 18µM* | i | -5% | -4% | 18µM*
Cn1c(=O)n(C)c2cc(CNCc3ccc(C(=O)O)cc3)ccc21 | -3% | -18% | i | / | / | ?
CCn1cc(/C=C(\NC(=O)c2ccc(C)cc2)C(=O)NCCCn2ccnc2)c2ccccc21 | ? | 21µM* | i | / | / | ?
Cc1cc(C)c(NC(=O)Cn2c(=O)n(CCC(=O)NCc3ccccc3Cl)c(=O)c3sccc32)c(C)c1 | -18% | 1% | i | / | / | i
CCCCCCCC(=O)NC(Nc1ccc(S(N)(=O)=O)cc1)C(Cl)(Cl)Cl (configuration not stated) | ? | 21µM* | i | ? | ? | i
COc1ccc(Nc2oc(-c3ccc(COc4cccc(C)c4)o3)nc2C#N)cc1 | ? | ? | i | / | / | ?
CC(=NNC(=O)c1ccc(NS(=O)(=O)c2cccs2)cc1)c1ccc(OCC(N)=O)cc1 | -2% | -1% | i | 9% | 5% | ?
CCc1cccc(NC(=O)Cn2c(=O)n3nc(-c4cccc(F)c4)nc3c3ccccc32)c1 | 3.7µM* | 4.6µM* | i | / | / | i
COc1ccc(-c2c(-c3ccsc3)oc(=O)c3cc(OC)c(OC)cc23)cn1 | ? | ? | i | 10% | 17% | i
CCN1c2ccccc2NC2C1C(C(C)=O)C(=O)N2c1ccc(Cl)cc1 (configuration not stated) | 21µM* | 16µM* | i | ? | 16µM* | i
O=c1[nH]c(=O)n(Cc2ccco2)c2c1C(C(F)(F)F)(C(F)(F)F)N=C(C1CCCCC1)N2 | ? | -18% | i | -2% | -1% | i
Cc1ccc2c(=O)cc(C(=O)Nc3c(C(=O)c4ccc(F)cc4)oc4ccccc34)oc2c1C | -17% | -5% | i | / | / | ?
N#Cc1c(NC(=O)C2CC(c3ccccc3Cl)=NO2)sc2c1CCC2 (configuration not stated) | 4% | -18% | i | -2% | 0% | 26µM*
O=C(c1cc(C(=O)NCCc2ccccc2)c(=O)n(CCc2ccccc2)c1)c1cc(Cl)ccc1O | ? | 15µM* | ? | -15% | ? | 2.3µM*
CCNS(=O)(=O)c1ccc(CCC(=O)NCc2ccccn2)cc1 | 9% | 22% | i | -6% | -3% | i
O=C1N[C@@H](c2ccccc2)COC(=O)[C@H](Cc2ccc(F)cc2)C/C=C\C[C@H]1CC(=O)N(CCO)Cc1ccccc1 | -2% | -10% | i | 10% | 2% | i
Cc1cc(C)cc(-n2ccnc2SCC(=O)Nc2nnc(C)s2)c1 | 4.1µM* | 3.3µM* | ? | / | / | ?
CCOc1ccc2nc(NC(=O)CSc3ccccc3)sc2c1 | ? | 26µM* | ? | -13% | -29% | ?
SMILES | TDP1 cell CPT | DT40 TDP1 no CPT | KB-3-1 cytotox | HT1080NT lethal | HT1080 IDH1KD tx | KB-V1 MDR tox
NS(=O)(=O)c1ccc(NC(=O)CSC2CCCCC2)cc1 | 16µM* | 29µM* | i | -2% | -2% | i
OCCCc1cn(Cc2ccccc2)c2ccccc12 | -7% | -12% | i | -27% | -12% | i
COc1ccc(-c2cc(OC(=O)c3ccccc3C)c3c(C)oc(C)c3c(=O)c2)cc1 | ? | 16µM* | i | / | / | i
CS(=O)(=O)N1CCc2cc(C(=O)Nc3ccc(Cl)cc3)ccc21 | -2% | ? | i | -10% | -10% | i
Cc1cccc(N2C(=O)c3cccc4c(N(C)CCO)ccc(c34)C2=O)c1 | ? | 18µM* | i | 1% | -6% | ?
Cc1ccc(-c2noc(CSc3nnc(C)n3-c3ccc(F)cc3)n2)cc1 | -18% | -18% | i | / | / | i
COc1ccc(C(NC(=O)CC(C)C)c2c(O)ccc3ccccc23)cc1 (configuration not stated) | ? | ? | ? | ? | ? | i
COC(=O)c1cccc(-n2c(CCC(=O)O)ccc2-c2cccs2)c1 | -17% | 6% | i | 0% | 0% | ?
Cc1nn(-c2ccccc2)c(Cl)c1/C=N/Nc1nncc(=O)[nH]1 | 5% | -8% | i | 2% | 3% | i
Cn1nc(C(=O)Nc2ccc(F)c(Cl)c2)c2c1-c1ccccc1S(=O)(=O)C2 | -16% | -13% | i | / | / | i
CC(CNc1ccc(Cl)cc1)(CNc1ccc(Cl)cc1)[N+](=O)[O-] | ? | ? | i | ? | ? | i
